# From ChEMBL document CHEMBL3988442, “University of Dundee, Small-Polar-MMV Screening Library” (2021)
# Screen size: about 69,000 compounds; about 50 (0.07%) showed an effect of 50% or more. The sample as a whole holds a higher share of strong results than the screen did.
# Molecular target: Lysine--tRNA ligase (Plasmodium falciparum (isolate 3D7)) (UniProt Q8IDJ8)
# Test: Pf-KRS-1 (Lysyl-RNA Synthetase-1, KRS-1, cytosolic KRS) from Plasmodium falciparum. Inhibitor assay, 384 well plate, luminescence read.
# Assay type: functional
# Design: scale not given: in the data most compounds retested in dose-response had high values
# Details: 30 µM
# Lysine--tRNA ligase (Plasmodium falciparum (isolate 3D7)), sequence (Q8IDJ8 1-583): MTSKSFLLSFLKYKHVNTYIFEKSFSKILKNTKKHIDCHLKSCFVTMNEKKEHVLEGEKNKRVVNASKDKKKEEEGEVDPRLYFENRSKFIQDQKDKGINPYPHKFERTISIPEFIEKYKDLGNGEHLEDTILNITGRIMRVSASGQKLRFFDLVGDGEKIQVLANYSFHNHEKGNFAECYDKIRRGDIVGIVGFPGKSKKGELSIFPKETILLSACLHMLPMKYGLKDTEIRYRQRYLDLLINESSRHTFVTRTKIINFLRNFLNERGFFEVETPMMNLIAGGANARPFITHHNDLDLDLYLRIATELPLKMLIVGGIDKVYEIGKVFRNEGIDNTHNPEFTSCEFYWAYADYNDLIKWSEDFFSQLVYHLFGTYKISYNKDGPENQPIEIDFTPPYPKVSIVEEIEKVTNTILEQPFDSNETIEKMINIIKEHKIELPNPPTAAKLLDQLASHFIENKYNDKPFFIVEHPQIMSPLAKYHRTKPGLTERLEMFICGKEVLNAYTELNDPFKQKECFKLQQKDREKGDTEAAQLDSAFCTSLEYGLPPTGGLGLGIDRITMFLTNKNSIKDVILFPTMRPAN
row,Compound,Percent Effect
1,CCC(=O)N1CCN(C(=O)c2ccc(COC)o2)[C@H]2CS(=O)(=O)C[C@H]21,1.62%
2,CC(C)CN1Cc2nc(N)ncc2C1=O,91.2%
3,Cc1ccsc1C1CC(=O)Nc2c1cnn2C(C)C (stereo not drawn),3.08%
4,CNC(=O)[C@@H]1C[C@H]2CN(Cc3csc(C)n3)C[C@H]2N1C(C)C,4.1%
5,Cn1ncc2c1NC(=O)CC2c1c(F)cccc1Cl (stereo not drawn),2.46%
6,O=C1CO[C@H]2CN(C3CCOCC3)C[C@H]2N1Cc1ccccn1,2.85%
7,COc1cccc(C2CC(=O)Nc3nc(N)sc32)c1OC (stereo not drawn),62.7%
8,CN(C(=O)c1ccccn1)c1nc2c(s1)CCc1c-2cnn1C,0.965%
9,CN1[C@H](CN2CCCC2)C[C@@H]2CN(C(=O)Cc3cccs3)CC[C@@H]21,-1.4%
10,CO[C@H]1CN(CC2CCOCC2)[C@@H]2CCCO[C@H]12,3.3%
11,Cc1c(Cl)cccc1S(=O)(=O)N1C[C@@H]2CC[C@H](C1)N(C)C2=O,3.71%
12,CO[C@H]1CC[C@H]2[C@H]1OCCN2C(=O)CC1=CCCCC1,18.1%
13,Cc1nnsc1CN1C[C@H]2CC[C@@H]1CN(Cc1ccccc1)C2,2.23%
14,COCCN1CCC(CNC(=O)c2c[nH]c(=O)c(Cl)c2)CC1,2.11%
15,CO[C@@H]1CCN(S(=O)(=O)c2cccnc2)[C@@H]2CN(CC3CC3)C[C@@H]21,4.3%
16,Cc1cccc(C(=O)N2CC[C@H]3C[C@@H](C)O[C@@H]3C2)n1,1.1%
17,CCN(Cc1cccc(F)c1)c1ccc2nnnn2n1,50.8%
18,Fc1cnc(N2CCO[C@H]3CN(CC4CCC4)C[C@H]32)nc1,-1.14%
19,Cc1ccc(-c2noc(CN3CCc4nn(C)c(=O)cc4C3)n2)cc1,1.64%
20,Cn1cc(NC(=O)NCc2ccoc2)ccc1=O,58.5%

row,Compound,Percent Effect
1,O=C([C@H]1CCS(=O)(=O)[C@@H]2CN(Cc3ccc(F)cc3)C[C@H]12)N1CCCC1,7.12%
2,COCCN1CCO[C@H]2CN(Cc3cccc(C)n3)C[C@H]21,2.71%
3,COc1cccc(-c2n[nH]c3c2CN(C(=O)c2ccncc2)CC3)c1,0.631%
4,CCC(Cn1ccc2[nH]c(=O)c(C#N)cc2c1=O)OC (stereo not drawn),34.1%
5,COc1cccc(CNc2nc(N3CCOCC3)ns2)c1OC,-2.52%
6,CS(=O)(=O)N1C[C@@H]2COC[C@@H](CC(=O)N3CCCCO3)[C@@H]2C1,-2.78%
7,COc1ccccc1C1CC(=O)Nc2nc(N3CCCCC3)sc21 (stereo not drawn),84.3%
8,CSCC[C@H]1CN2CCC[C@H]2CN1Cc1coc2ccc(C)cc2c1=O,-1.05%
9,Cc1ncncc1C(=O)N1C[C@H]2CC[C@@H]1CN(C(=O)c1ccncc1)C2,4.91%
10,c1coc(-c2nc3c(c(N4CCCN5CCC[C@H]5C4)n2)CCNCC3)c1,0.644%
11,O=C1CC(c2ccccc2Br)c2sc(N3CCOCC3)nc2N1 (stereo not drawn),60.1%
12,COc1cccc(CN2C[C@@H]3COC[C@]3(CNC(=O)C3CC3)C2)c1,4.5%
13,O=C1CO[C@@H]2CN(Cc3nccs3)C[C@H]2N1Cc1ccncc1,3.56%
14,CCCN1CCN(C(=O)c2cccc3cccnc23)[C@H]2CS(=O)(=O)C[C@H]21,-0.361%
15,COc1ccc(C2CCCN2c2nnc(C)s2)c(OC)c1 (stereo not drawn),-1.09%
16,COc1cccc(C2CC(=O)Nc3nc(N4CCOCC4)sc32)c1OC (stereo not drawn),77.8%
17,COc1ccc(OC)c(C2CCN(CC(C)(C)N3CCOCC3)C2)c1 (stereo not drawn),1.11%
18,CC(O)CCn1ccc2[nH]c(=O)c(C#N)cc2c1=O (stereo not drawn),58.6%
19,CCO[C@@H]1CN(S(=O)(=O)c2cn(C)cn2)[C@@H]2CCCO[C@@H]21,3.16%
20,CO[C@H]1CC[C@H]2[C@H]1OCCN2Cc1ccc(F)c(F)c1,-6.11%

row,Compound,Percent Effect
1,COc1cccc(CN2C[C@H]3CCNCC[C@H]3S2(=O)=O)c1,-2.39%
2,Cc1cccc(CO[C@H]2CN(c3nnc(C)s3)[C@@H]3CCCO[C@H]23)n1,3.74%
3,CC(O)(CNc1ccc(Cl)c(C#N)n1)c1ccccc1 (stereo not drawn),8.49%
4,CS(=O)(=O)NC[C@@H]1OC[C@H]2CN(Cc3ccccc3)CC[C@H]21,3.37%
5,CC(C)CS(=O)(=O)N1C[C@H]2C[C@H](C(=O)Nc3cccnc3)[C@@H](C1)O2,-0.957%
6,COCCN1C[C@H]2CCC[C@@H](CNc3ncccn3)[C@H]2C1,5%
7,CN(Cc1ccco1)[C@@H]1CN(CC2CCOCC2)C[C@@H]2CCCO[C@@H]21,-0.34%
8,COCc1nc2cc(NCc3sc(C)nc3C)ccc2o1,58.6%
9,CNc1nc2c(s1)C(c1c(F)cccc1Cl)CC(=O)N2 (stereo not drawn),70%
10,Cc1cc(=O)n(C)cc1NC(=O)Cc1ccc(C(F)(F)F)cc1,1.6%
11,CNC(=O)[C@@H]1COC[C@H]2CN(C(=O)COc3ccccc3)C[C@H]21,5.31%
12,CC(NC(=O)C1=NN(C)C(=O)CC1)c1ccccc1Cl (stereo not drawn),7.44%
13,CC(C)SCCn1ccc2[nH]c(=O)c(C#N)cc2c1=O,48.5%
14,CCCOC(C)Cn1ccc2[nH]c(=O)c(C#N)cc2c1=O (stereo not drawn),61.2%
15,O=c1c(CN2CC3CCCN3C[C@@H]2CCO)coc2ccc(Cl)cc12 (stereo partly drawn),0.683%
16,O=c1[nH]nc(-c2cccs2)c2sc(N3CCOCC3)nc12,7.56%
17,Cc1cccc(NC2CCc3c2[nH]c(=O)n(C2CCCCC2)c3=O)c1C (stereo not drawn),32.2%
18,COc1ccccc1C1CC(=O)Nc2c1c(=O)[nH]n2C1CCCC1 (stereo not drawn),5.39%
